Screens as filed in PubChem BioAssay.
HSP90 inh: blocks HSP90-mediated luciferase refolding in reticulocyte lysate; Rabbit reticulocyte lysate, luciferase refolding luminescence, 3 h; inhibition, % at 5.6 µM; 0.91% of 290,000 active; AID 1789;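 active = inhibition above the screen-wide mean plus 3 SD, computed separately per campaign, cut at about 16% in these data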;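 note: 0% = DMSO wells and 100% = 60 µM geldanamycin wells; inhibitors lower the luminescence because luciferase stays unfolded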
dFosB activator: enhances mouse delta FosB homodimer DNA binding | P13346 | purified delta FosB, TAMRA-CDK5 oligo fluorescence polarization; percent of positive-control signal above neutral wells | activation, % at 25 µM | 0.99% of 340,000 active | AID 493131;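 active = mean activation above about 17%, with every replicate also reaching it, limit read from the data, passing the limit was not always enough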
Target sequence (P13346 whole entry, looked up): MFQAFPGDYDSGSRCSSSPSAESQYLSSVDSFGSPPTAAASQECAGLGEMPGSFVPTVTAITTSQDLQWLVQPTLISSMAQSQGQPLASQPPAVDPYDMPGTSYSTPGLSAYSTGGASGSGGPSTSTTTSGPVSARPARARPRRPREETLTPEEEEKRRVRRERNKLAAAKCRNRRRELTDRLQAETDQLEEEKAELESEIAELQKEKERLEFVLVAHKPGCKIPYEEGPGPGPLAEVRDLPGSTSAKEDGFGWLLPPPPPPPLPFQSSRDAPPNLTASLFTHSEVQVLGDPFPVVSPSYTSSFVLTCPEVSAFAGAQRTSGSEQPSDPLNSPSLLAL
MPTP inh: inhibitors of mitochondrial permeability transition pore; isolated mouse mitochondria, Ca2+ swelling absorbance, 30 min; inhibition, % at 10 µM; 1.4% of 360,000 active; AID 602449;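 active = inhibition of 50% or more, scaled per plate between neutral and stimulator controls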;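 note: 0% = DMSO wells given calcium and 100% = 1 mM EGTA wells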
Platelet DG rel: modulates dense granule release in human platelets; human platelet-rich plasma, SFLLRN dense granule ATP release, luminescence; inhibition, %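 (compounds screened at 7.5 µM in platelet-rich plasma)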; 0.22% of 300,000 active; AID 1663;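 active = mean replicate score, as percent of positive control, at or above 50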
HSF1 inh: HSF1 inhibition | NIH3T3-HGL HSE-luciferase, MG132-induced, luminescence 8 h; hits give low values | 0.77% of 300,000 active | AID 2098 | activity change, negative = inhibition, % at 7.5 µM (by protocol);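 active = more than half of replicate wells show activity change below -50%, luminescence cut by over half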;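 note: luciferase reports HSF-1 transcriptional activity via heat shock element; 0% = median of DMSO wells and -100% = zero luminescence signal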
HSF-1 act: increases HSF-1 driven luciferase reporter signal; 1.7% of 300,000 active; activation, % at 9 µM; NIH3T3-HGL HSF-1 luciferase reporter, MG132, 8 h; 100% = twice DMSO control signal;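 active = mean replicate activation of at least 50% with a set share of replicates each reaching 50%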;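 note: 0% = median of the neutral control wells and 100% = twice that signal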
The depositor's hits bear a star; nt = no result shown. Compounds with a hit are over-represented: about 4.9% of the library has one in this group of screens.

SMILES	HSP90 inh	dFosB activator	MPTP inh	Platelet DG rel	HSF1 inh	HSF-1 act
CCOC(=O)c1sc2nc(N3CCOCC3)c3c(c2c1N)CC(C(C)C)OC3 (stereo not given)	-2	-4	3	16	-8	3
CO[C@@H]1CN(C)C(=O)c2ccc(NS(=O)(=O)c3c(C)noc3C)cc2OC[C@@H](C)NC[C@@H]1C	nt	nt	0	nt	nt	nt
Cc1ccc(Oc2ccc3c(c2)C(=O)N(c2ccc(S(=O)(=O)Nc4nccs4)cc2)C3=O)cc1	0	-7	4	-7	0	16
COc1ccc(-c2noc(N3CCCC(C(=O)Nc4ccc(C(C)=O)cc4)C3)n2)cc1 (stereo not given)	-6	-3	1	10	14	8
Cc1nc(CN2CCN(Cc3nc(C(c4ccccc4)c4ccccc4)no3)CC2)cs1	-2	0	-2	1	29	69*
CCCN(CCC)C(=O)c1ccc2nc(-c3ccc(OC)c(OC)c3)c(-c3ccc(OC)c(OC)c3)nc2c1	0	-12	2	13	-3	-1
Cc1ccc(-c2nn(-c3ccccc3)cc2C(=O)Nc2cccc(S(=O)(=O)NC3=NCCC3)c2)cc1	nt	nt	0	nt	nt	nt
Nc1ccc(Nc2nc(-c3cc4ccccc4oc3=O)cs2)cc1	-8	-7	1	-13	9	39
Cc1ccc2nc(NC(=O)Cc3cccs3)sc2c1	7	-1	-1	-8	25	45
Cc1ccnc(NC(=O)CCC(=O)N(CC(=O)NC2CCCCC2)C2CCCC2)c1	0	7	0	6	-6	2
COCCn1c(SCC(=O)Nc2ccc(F)cc2)nc2c([nH]c3ccccc32)c1=O	0	11	1	7	7	17
Cc1ccc(CN2CCN(Cc3ccc(OC(C)C)cc3)CC2CCO)o1 (stereo not given)	-9	-2	1	12	0	-3
O=c1oc2ccccc2cc1-c1cn2ccccc2n1	56*	-5	-12	44	-9	-15
O=C(NC(=S)Nc1cccc(Cl)c1N1CCCCC1)c1ccc2c(c1)OCCO2	-1	0	6	-2	-58*	-66
S=C1Cc2ccccc2N1	5	-15	0	-2	-77*	-78
O=C(CC[C@H]1O[C@@H](n2cnc3c(NC(=O)c4ccccc4)ncnc32)[C@H](O)[C@@H]1O)NCc1ccco1	nt	nt	0	nt	nt	nt
O=C(CSC(=S)N1CCOCC1)Nc1nc(-c2ccccc2)c(-c2ccccc2)o1	2	13	1	-4	-61*	-64
CCOC(=O)c1c(S(=O)(=O)NCC(=O)Nc2cccc(C)c2)c(C)n(C)c1C	3	-6	2	-4	4	23
Nc1c(-c2ccc(Cl)cc2)cnc2c(-c3ccc(F)cc3)cnn12	-3	7	4	1	4	7
Brc1ccc(C2Nc3cccc4cccc(c34)N2)s1	8	23*	38	nt	nt	nt
COc1ccc(C(=O)Nc2ccc(NC(=O)Cc3ccccc3)cn2)cc1	2	1	1	1	-6	1
CC1CCN(S(=O)(=O)c2cn(CC(=O)Nc3cccc(C#N)c3)cn2)CC1	-2	-1	1	-11	-2	5
CCC(Sc1ncnc2c1nnn2-c1ccc(F)cc1)C(=O)OC (stereo not given)	-7	7	-2	6	113	103*
Cc1nnsc1S(=O)c1ccc(Cl)c(Cl)c1 (stereo not given)	-2	-12	0	-5	-81*	-85
CCOc1ccc(CCN2C(=S)N([C@@H](Cc3ccccc3)CN3CCC[C@@H]3CN3C(=S)NC[C@@H]3Cc3ccc(O)cc3)C[C@@H]2CC(C)C)cc1	nt	nt	3	nt	nt	nt
SMILES	HSP90 inh	dFosB activator	MPTP inh	Platelet DG rel	HSF1 inh	HSF-1 act
O=[N+]([O-])c1ccc2nc(-c3ccccc3)n(OCc3ccc(Cl)cc3)c2c1	-4	-7	10	0	17	59*
COc1ccc2ccccc2c1C1CC(=O)N2CN(C3CCCCC3)CSC2=C1C#N (stereo not given)	-3	-8	-2	0	-54*	-64
COC(=O)/C(=C(O)\C=C\c1ccccc1[N+](=O)[O-])c1nc2ccccc2[nH]1	1	-12	1	-2	-1	6
O=C(CCSc1ccc(Cl)cc1)N1CCCCCC1	-3	-1	-1	-7	75	107*
Oc1ccccc1CNc1ccc(OC(F)(F)F)cc1	-5	1	3	1	-60*	-64
O=C(Nc1ccc2c(c1)OCCO2)N1CCN(c2ccc(F)cc2)CC1	3	-12	1	-1	-58*	-60
Cn1c(CNc2ccc(Br)cc2)nc2ccccc21	-4	-6	1	4	80	115*
CCCCCCN1C=CC=C/C1=C\C=C(C#N)C#N	-1	-6	2	0	-11	0
O=C(Nn1c(-c2ccc(Br)cc2)nc2ccccc2c1=O)c1ccncc1	1	2	0	-2	4	6
CSc1ccc(CN2CCC(Oc3ccc(C(=O)N4CCCC4)cc3)CC2)cc1	0	2	-2	3	-5	0
CCOc1cc(Br)c(C(=O)O)cc1OC	-2	-3	8	0	-9	-8
COc1ccc(C[C@H]2CN3C(=NC[C@@H]3Cc3ccccc3)N2CCNC(=O)c2ccc(C)c(Br)c2)cc1	17*	1	-1	0	6	26
CC(C)N1CCc2c(sc(NC(=O)c3ccc4ccccc4c3)c2C(N)=O)C1	3	-33	0	-7	-60*	-64
CC(OC(=O)CCCN=C1NS(=O)(=O)c2ccccc21)C(=O)NC1CCCCC1C (stereo not given)	-7	5	1	13	-6	-12
Cc1ccc(S(=O)(=O)Cn2nnnc2CN(Cc2ccco2)CC2CCCO2)cc1 (stereo not given)	-3	0	-4	-2	20	59*
Cc1cccc(NC(=S)NNC(=O)c2sccc2C)c1	0	3	-2	-4	29	57*
CN1CCN(C(=S)c2ccc(-c3cccc([N+](=O)[O-])c3)o2)CC1	-1	6	1	-16	29	49
COc1ccc(C(=O)Nc2nc3ccccc3s2)c(OC)c1	91*	-14	0	83*	-93*	-93
O=C(CSc1ncn[nH]1)c1cccc([N+](=O)[O-])c1	2	1	-1	8	77	127*
N#C/C(=C\C=C\c1ccccc1[N+](=O)[O-])C(=O)NC1CCCCC1	1	-7	0	3	34	82*
CCCCn1c(NCc2cccs2)nc2ccccc21	4	-5	0	2	7	-4
CCN(CC)S(=O)(=O)c1ccc(N2CCc3ccccc3C2)nc1	2	-19	-2	10	54	73*
CCN(Cc1ccccc1)C(=O)C1CCN(C/C(C)=C/c2ccccc2)CC1	-3	-9	6	-15	38	88*
O=C(NC(c1ccccc1)c1cnccn1)C1CCN(CCOc2ccc(Cl)cc2Cl)CC1 (stereo not given)	nt	nt	1	nt	nt	nt
